In the library only some 2.4% were active in any assay of this set; here they are far more common.
CRFBP-R2 block: blocks CRF-induced signaling of the CRF-BP/CRF-R2 complex; HEK293 CRF-R2/CRF-BP, CRF-induced calcium fluorescence; AID 588475; 0.59% of 350,000 active; inhibition, % at 11.8 µM;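 active = inhibition of the ligand-induced calcium signal above about 50% at the single tested concentration, limit read from the data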
RTF Ca sens act: cardiac RTF calcium sensitization; P19429+P45379; 0.24% of 340,000 active; IANBD-labeled TnC RTF fluorescence at EC20 calcium; 0% EC20 calcium, 100% full calcium; activation, % at 7.2 µM;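 active = activation above the mean over all tested compounds plus 3 SD, cut at about 30% in these data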;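 note: rise in fluorescence read as greater calcium sensitivity of cardiac thin filaments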
TMEM16A inh: mouse TMEM16A channel inhibition, primary screen. Q8BHY3. HEK293 TMEM16A/YFP iodide influx fluorescence, ionomycin. normalized B-score (activity score, 25-100; higher = stronger inhibition) at 10 µM. 1.2% of 310,000 active;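 active = ratio plate-corrected score three or more library SD toward inhibition, starting fluorescence score within five deviations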;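 note: score derived from kinetic fluorescence span divided by baseline fluorescence per well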
Cardiac RTF inh: cardiac RTF calcium desensitization | IANBD-labeled cardiac RTF, Ca2+ fluorescence | 0.12% of 340,000 active | inhibition, % at 7.15 µM;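 active = inhibition above the mean inhibition of all tested compounds plus 3 SD, cut at about 17% in these data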;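 note: assay run at fixed EC70 calcium of 1.6 mM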
CRFBP-R2 agonist: CRF-BP/CRF-R2 complex agonism. HEK293 CRF-R2/CRF-BP, calcium dye fluorescence (FLIPR); percent of saturating CRF peptide response. activation, % at 13.2 µM. 0.46% of 350,000 active;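 active = activation of at least 50%, plus an integration ratio under a set limit after plate pattern correction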
TMEM16A act: activates or potentiates the mouse TMEM16A chloride channel | HEK293 TMEM16A/YFP-H148Q/I152L, iodide quench fluorescence; stronger effect = lower value | B-score at 10 µM | 0.3% of 340,000 active;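 active = fluorescence-ratio B-score plate-corrected deviation score at least 3 library SD below zero, with starting fluorescence score within 5 deviations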;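 note: channel opened by trigger with iodide after compound preincubation; score built on the fluorescence ratio of max minus min over baseline; more negative score means more quench and so TMEM16A activation or potentiation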
Large screens that a line does not name were inactive.

O=C1NC(=S)NC(=O)C1=Cc1cccc2cc3ccccc3cc12	none (no result: TMEM16A inh)
CC1=C(O)C(=O)C=C2C1=CC=C1C2(C)CCC2(C)C3CC(C)(C(=O)O)CCC3(C)CCC12C (stereo not drawn)	TMEM16A act -10 (no result: TMEM16A inh)
CCOC(=O)c1c(/N=C/C2C(=O)NC(=S)NC2=O)sc2c1CCC2	CRFBP-R2 agonist 98 (no result: RTF Ca sens act, Cardiac RTF inh)
COC(=O)C1=C(c2ccccc2OCc2ccccc2)C[C@@H]2CC[C@H]1N2C(=O)NC1CCN(Cc2ccccc2)CC1	none (no result: TMEM16A inh)
CC12CCC3C(CCC4(O)CC(O)CCC34C=NO)C1(O)CCC2C1=COC(=O)C1 (stereo not drawn)	none (no result: TMEM16A inh)
COC(=O)C1=C(c2ccc(OC)c(OC)c2)C[C@@H]2CC[C@H]1N2C(=O)NCCCOC(C)C	none (no result: TMEM16A inh)
Cn1cc(C=C2C(=O)NC(=O)NC2=O)c2ccccc21	CRFBP-R2 agonist 59
Cc1ccc(N=C(/N=C(\N)N[N+](=O)[O-])Nc2ccc(C)cc2)cc1	none
CN1/C(=C\C=C2C(=O)NC(=S)NC2=O)C(C)(C)c2ccccc21	RTF Ca sens act 433, CRFBP-R2 agonist 215 (no result: TMEM16A inh)
O=C1NC(=O)C(=Cc2coc3ccccc3c2=O)C(=O)N1	CRFBP-R2 agonist 71
Cc1cccc(NP2(=O)NCCCN2)c1	none (no result: TMEM16A inh)
COc1cc(/C=C/c2nc3ccccc3c(=O)n2-c2cccc(O)c2)ccc1O	TMEM16A act -5.2
CC(=O)O/C(=C1\CC2C3CC=C4CC(OC(C)=O)CCC4(C)C3CCC2(C)C1=O)C(F)(F)F (stereo not drawn)	none (no result: TMEM16A inh)
C=CCN1C(=O)NC(=O)/C(=C/c2ccc(N(C)C)c(Br)c2)C1=O	none
CC1(C)OC(c2ccccc2)=C/C(=C/C=C2C(=O)NC(=S)NC2=O)O1	CRFBP-R2 agonist 144 (no result: RTF Ca sens act, Cardiac RTF inh, TMEM16A act)
CC(=O)N1CCCSC1=Nc1ccccc1	TMEM16A act -30
CC(=O)OC1C=CC2[C@H]3Cc4ccc(O)c5c4[C@@]2(CCN3C)C1O5 (stereo partly drawn)	none (no result: TMEM16A inh)
Cc1ccc(-c2cc(-c3ccc(C)cc3)[n+](-c3ccc(C(=O)[O-])cc3)c(-c3ccc(C)cc3)c2)cc1	none
COc1ccc(-c2ccc3n2Cc2cnnn2-c2ccccc2-3)cc1	none (no result: TMEM16A inh, TMEM16A act)
CCN(CC)C(=O)c1ccc(NC(=O)c2cc(S(=O)(=O)N3CCCCCC3)ccc2OC)cc1	none
CCN(CCNc1ccc([N+](=O)[O-])c2cccnc12)S(=O)(=O)c1ccccc1	none
Cc1c(NS(=O)(=O)c2ccccc2)ccc([N+](=O)[O-])c1Cl	CRFBP-R2 block 54 (no result: TMEM16A inh)
COc1ccc(OC)c(CNCCc2ccc(OC)c(OC)c2)c1	none
CCOC(=O)c1ccc(-[n+]2c(-c3ccccc3)cc(-c3ccccc3)cc2-c2ccccc2)cc1	TMEM16A act -14
CC(=O)n1cc(C=C2C(=O)NC(=O)NC2=O)c2ccccc21	none
CCN(CC)C(=O)c1ccc(NC(=O)c2cccc(S(=O)(=O)N3CCN(Cc4ccccc4)CC3)c2)cc1	TMEM16A inh 25
CCCCn1c(O)c(C(CC)=NCCc2ccccc2)c(=O)[nH]c1=O	none
O=C1NC(=O)C(=Cc2csc3ccccc23)C(=O)N1	none
COC(=O)C1=C(c2ccc(OC(F)(F)F)cc2)C[C@@H]2CC[C@H]1N2C(=O)N1CCOCC1	none (no result: TMEM16A inh)
CCOC(=O)c1cccc(-[n+]2c(-c3ccccc3)cc(-c3ccccc3)cc2-c2ccccc2)c1	TMEM16A act -5.6
O=c1cc(C(F)(F)F)c2cc3c4c(c2o1)CCCN4CCC3	RTF Ca sens act 545, CRFBP-R2 agonist 173
COc1ccc(C(c2ccc(OC)cc2)C(Cl)(Cl)Cl)cc1	none (no result: TMEM16A inh)
CCC1CN1P(=O)(N1CCCC1)N1CC1CC (stereo not drawn)	none (no result: TMEM16A inh)
CCCCn1c(O)c(C(=O)/C=C/c2c[nH]c3ccccc23)c(=O)[nH]c1=O	RTF Ca sens act 67, CRFBP-R2 agonist 130
CC12CCC(=O)C=C1CC(O)C1C2CCC2(C)C1CCC2(C)O (stereo not drawn)	none (no result: TMEM16A inh)
Nc1ccc2ccc3cccc[n+]3c2c1	RTF Ca sens act 743, CRFBP-R2 agonist 163
